# Assay results reported in PubChem BioAssay.
# Calls of active or inactive are those of the source.
# Tests used:
# [1] = A549 cell viability effects, profiling panel, calcein-AM fluorescence, 48 h, basal (AID 1162); conditions: higher = more signal
# [2] = adipocyte viability effects, profiling panel, cell-based, 3T3-L1 adipocytes, calcein-AM fluorescence, 48 h, basal (AID 1163); conditions: 3T3-L1 adipocytes viability, higher = more signal
# [3] = HepG2 cell viability effects, profiling panel, calcein-AM fluorescence, 48 h, basal (AID 1164); conditions: higher = more signal
# [4] = MM1S cell viability effects, profiling panel, calcein-AM fluorescence, 48 h, basal (AID 1165); conditions: higher = more signal;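 note: viability of MM1S multiple myeloma cells under basal unstimulated conditions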
# [5] = basal RPMI8226 viability, no added stimulus, profiling panel, cell-based, calcein-AM fluorescence, 48 h, PK04 Diversity Set (AID 1166); conditions: higher = more signal; RPMI8226 myeloma viability, calcein-AM fluorescence, 48 h unless noted;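 note: cells grown under basal conditions without added stimulus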
# [6] = basal HepG2 mitochondrial membrane potential changes, profiling panel, cell-based, JC-1 fluorescence, 24 h, 100 nL compound (AID 1167); conditions: higher = more signal
# [7] = basal 3T3-L1 adipocyte mitochondrial potential changes, profiling panel, cell-based, JC-1 fluorescence, 3T3-L1 adipocytes, 24 h, 100 nL compound (AID 1168); conditions: JC-1 mitochondrial fluorescence; higher = more signal, called active from +8 up or from −8 down unless noted
# [8] = basal RPMI8226 mitochondrial membrane potential changes, profiling panel, cell-based, JC-1 fluorescence, 24 h, 100 nL compound (AID 1169); conditions: higher = more signal; RPMI8226 myeloma, JC-1 mitochondrial potential fluorescence, 24 h unless noted
# [9] = basal MM1S mitochondrial membrane potential changes, profiling panel, cell-based, JC-1 fluorescence, 24 h, 100 nL compound (AID 1170); conditions: higher = more signal
# [10] = A549 lung cancer cell viability effects, profiling panel, resazurin fluorescence, 24 h, PK04 Diversity Set (AID 1171); conditions: higher = more signal, called active from +8 up or from −8 down unless noted
# Note: test concentration not given here.
SMILES,z-score [1],z-score [2],z-score [3],z-score [4],z-score [5],z-score [6],z-score [7],z-score [8],z-score [9],z-score [10]
C[C@@H]1Cc2c(cnc3c2CN(C)CC3)CO1,0.298,0.288,-0.153,-1.39,0.089,0.389,0.284 (inactive),-0.258,0.677,0.707 (inactive)
CCCc1cc2c(n1CCO)C(C)C1CN(C(=O)c3ccccc3)C(C)(C(=O)OC)C21 (stereo not given),-0.981,0.348,0.436,-1.38,-0.875,0.156,-0.962 (inactive),0.719,-0.379,-1.04 (inactive)
COc1cc2c(cc1O)C=[N+](C)CC2,1.82,0.775,0.496,-0.0896,0.245,0.424,0.964 (inactive),-0.0385,-0.635,-1.52 (inactive)
COC(=O)[C@H]1[C@@H](O)[C@@]2(O)c3c(OC)cc(OC)cc3O[C@@]2(c2ccc(OC)cc2)[C@@H]1c1ccccc1,-2.35,-1.63,-2.23,-3.46,-3.35,-2.69,-0.0573 (inactive),-0.727,-1.19,-4.41 (inactive)
CCCc1cc2c(n1Cc1ccco1)C(C)C1CN(C(=O)c3ccccc3)C(C)(C(=O)OC)C21 (stereo not given),-0.136,0.227,-0.369,-3.24,-2.66,2.35,-1.5 (inactive),0.228,-1.53,-1.36 (inactive)
COC(=O)[C@@]1(Cc2ccccc2)[C@H]2c3cc(C(=O)N(C)C)n(C)c3C[C@H]2CN1C(=O)c1ccccc1,-1.73,-0.537,-0.189,0.0394,-1.19,0.0427,-0.078 (inactive),-0.318,-0.437,0.0026 (inactive)
COC(=O)[C@@]1(Cc2ccc(F)cc2)[C@H]2c3cc(C(=O)N(C)C)[nH]c3C[C@H]2CN1C(=O)c1ccccc1,-0.632,-0.597,0.337,0.334,-0.425 [setting not given],0.174,0.0376 [setting not given] (inactive),-0.101 [setting not given],-0.872,-0.868 [setting not given] (inactive)
CCOC(=O)[C@H]1CC=C2C(=O)Oc3ccc(Br)cc3[C@@H]21,-2.46,-0.556,-2.35,-2.9,-3.93,1.36,0.599 (inactive),0.407,0.132,0.234 (inactive)
CCc1cc2c(nc1CC)CCN(CCC(C)=NOC)C2,0.151,0.504,0.0911,0.69,-2.14,2.55,-1.37 (inactive),1.07,0.196,-0.521 (inactive)
COC(=O)C1(C)C=C2C(=C(C)C(=O)C2C)CN1 (stereo not given),-1.32,-0.254,-1.21,0.224,-2.24,-1.57,-0.482 (inactive),0.262,-0.221,-1.62 (inactive)
CN1CCc2nc(CO)c(CO)cc2C1,1.18,0.593,0.0749,-1.02,0.672,0.302,-0.23 (inactive),0.38,1.04,0.515 (inactive)
CN1CCC(c2ccc(CO)cc2)=CC1c1cccs1 (stereo not given),0.368,-0.393,-0.153,-2.81,-0.157,-1.28,-0.581 (inactive),0.554,-0.277,-0.103 (inactive)
OCc1ccc(C2=CC(c3cccs3)N(Cc3cccc(OC(F)(F)F)c3)CC2)cc1 (stereo not given),1.08,0.314,-0.65,-2.61,-0.633,-2.28,0.0997 (inactive),-0.0311,0.518,0.439 (inactive)
C[C@H]1O[C@H]2C3=C(C(=O)[C@@H]4O[C@@H]4[C@@H]3O)[C@@H]1[C@@H]1[C@@H](C)OC=C3[C@@H](O)[C@H]4O[C@H]4C(=O)[C@]312,0.767,0.439,0.0608,-1.54,-0.168,-0.407,0.407 (inactive),0.692,-0.996,-0.831 (inactive)
CN1CCC(c2ccc(CO)cc2)=CC1C1CC1 (stereo not given),0.169,-0.228,0.061,-1.25,0.0447,-0.851,-0.625 (inactive),0.604,-0.409,-0.374 (inactive)
COc1cc2c(cc1O)C(C)N(C)CC2 (stereo not given),1.22,1.01,0.262,-0.853,0.456,0.0836,1.27 (inactive),-0.663,1.07,0.115 (inactive)
